Records with an inconclusive call do not appear. The source made the active and inactive calls. Rule for the calls: active = hit-call score of the fitted dose curve at least 0.9, where 1 is the maximum; inconclusive = response in the unintended direction; inactive = score below 0.9.
tested on: not listed separately; test: TOX21_p53_BLA_p3_viability: Viability Assessment in the Tox21 HCT-116 p53 Agonism Beta-lactamase Assay, Phase 3 (AID 2283593);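 note: cells exposed to compound for 16 h before reading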
Method in brief: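 HCT116 cells, 4000/well, dosed 5 h after plating by pin transfer (217-fold dilution from DMSO stock) and incubated 16 h at 37C, 5% CO2. Viability read as ATP luminescence with CellTiter-Glo after 30 min at room temperature.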

Structure (SMILES) | outcome
CCOC(=O)c1ccc(C)cc1 | inactive
CC(Cl)COP(=O)(OCC(C)Cl)OCC(C)Cl (stereo not drawn) | inactive
C=CC(C)(CCC=C(C)C)OC(=O)C=Cc1ccccc1 (stereo not drawn) | inactive
Cc1ccccc1CCO | inactive
Cc1ccc(S(=O)(=O)N=C=O)cc1 | inactive
NNS(=O)(=O)c1ccc(Oc2ccc(S(=O)(=O)NN)cc2)cc1 | inactive
CCCCCC(=O)OCC | inactive
CC1=CCC2CC1C2(C)C (stereo not drawn) | inactive
CCCCC(CC)COC(=O)/C=C/c1ccc(OC)cc1 (stereo not drawn) | inactive
COC(=O)c1ccccc1C | inactive
Cc1cc(C)n(CO)n1 | inactive
c1ccc2cnccc2c1 | inactive
CC(C)=CCl | inactive
Nc1ccc(C(=O)OCCCOC(=O)c2ccc(N)cc2)cc1 | inactive
CC(C)CCCCCOC(=O)CS | inactive
CCCCCCCCCCCC(C)=O | inactive
CC(=O)OCCc1ccccc1 | inactive
CCCC1CCCC(=O)O1 (stereo not drawn) | inactive

target: Cellular tumor antigen p53 (Homo sapiens) (UniProt P04637); test: TOX21_p53_BLA_p3_ratio: Tox21 HCT-116 p53 Agonism Beta-lactamase Assay, Ratio, Phase 3 (AID 2283596)
Method in brief: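 Cells were seeded at 4000/well, rested 5 h at 37C, then dosed with DMSO compound solutions (217-fold dilution) for 16 h. CCF4-AM substrate was loaded for 2 h at room temperature, and the 460/530 nm emission ratio was fitted for gain of signal versus DMSO.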

Cellular tumor antigen p53 (Homo sapiens), sequence (P04637 whole entry, looked up): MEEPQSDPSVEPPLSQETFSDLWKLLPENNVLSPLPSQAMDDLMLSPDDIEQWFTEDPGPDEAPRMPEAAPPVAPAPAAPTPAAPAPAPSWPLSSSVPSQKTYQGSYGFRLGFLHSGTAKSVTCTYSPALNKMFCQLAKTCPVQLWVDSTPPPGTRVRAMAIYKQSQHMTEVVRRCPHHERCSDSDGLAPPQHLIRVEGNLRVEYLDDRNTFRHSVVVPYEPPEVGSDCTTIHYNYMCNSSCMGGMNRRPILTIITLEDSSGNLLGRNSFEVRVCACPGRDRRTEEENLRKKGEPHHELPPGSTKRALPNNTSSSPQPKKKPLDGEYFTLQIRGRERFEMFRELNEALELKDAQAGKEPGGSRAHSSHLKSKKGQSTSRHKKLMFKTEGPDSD

Structure (SMILES) | outcome
CCOC(=O)c1ccc(C)cc1 | inactive
CCCSSCCC | inactive
CC(CC=O)CC(C)(C)C (stereo not drawn) | inactive
CC(C)c1cc(C(C)C)cc(C(C)C)c1 | inactive
C=CC(C)(CCC=C(C)C)OC(=O)C=Cc1ccccc1 (stereo not drawn) | inactive
COc1cc(C)ccc1O | inactive
Cc1ccccc1CCO | inactive
Cc1ccc(S(=O)(=O)N=C=O)cc1 | inactive
CC1CCC(C(C)(C)S)C(=O)C1 (stereo not drawn) | inactive
CCCC(C)C(=O)OCC (stereo not drawn) | inactive
CC(=O)C(C)C | inactive
CCCCc1ccc(Cl)cc1 | inactive
COC(=O)c1ccccc1C | inactive
Cc1cc(C)n(CO)n1 | inactive
NC(=O)Nc1ccccc1 | inactive
C=CC(C)(O)CC/C=C(\C)CC (stereo not drawn) | inactive
CC(C)=CCl | inactive
CC(C)(C)N | inactive
CCCCCCCCCCCCC | inactive
CCCC1CCCC(=O)O1 (stereo not drawn) | inactive

tested on: not listed separately; test: TOX21_p53_BLA_p4_viability: Viability Assessment in the Tox21 HCT-116 p53 Agonism Beta-lactamase Assay, Phase 4 (AID 2283597);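 note: hits lower the luminescence signal meaning cytotoxicity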
Method in brief: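 ATP content by CellTiter-Glo luminescence, 30 min RT, read after the beta-lactamase ratio step. Cells: HCT116, 4000/well, compound added after 5 h, exposure 16 h at 37C. Signal loss = reduced viability.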

Structure (SMILES) | outcome
CC(Cl)COP(=O)(OCC(C)Cl)OCC(C)Cl (stereo not drawn) | inactive
CC(CC=O)CC(C)(C)C (stereo not drawn) | inactive
CC(C)c1cc(C(C)C)cc(C(C)C)c1 | inactive
C=CC(C)(CCC=C(C)C)OC(=O)C=Cc1ccccc1 (stereo not drawn) | inactive
COc1cc(C)ccc1O | inactive
CC1CCC(C(C)(C)S)C(=O)C1 (stereo not drawn) | inactive
CCCC(C)C(=O)OCC (stereo not drawn) | inactive
CC1=NN(c2ccc(S(=O)(=O)O)cc2)C(=O)C1N=Nc1ccccc1 (stereo not drawn) | inactive
CCCCc1ccc(Cl)cc1 | inactive
CC1=CCC2CC1C2(C)C (stereo not drawn) | inactive
CCCCC(CC)COC(=O)/C=C/c1ccc(OC)cc1 (stereo not drawn) | inactive
NC(=O)Nc1ccccc1 | inactive
C=CC(C)(O)CC/C=C(\C)CC (stereo not drawn) | inactive
CC(C)=CCl | inactive
Nc1ccc(C(=O)OCCCOC(=O)c2ccc(N)cc2)cc1 | inactive
CC(C)CCCCCOC(=O)CS | inactive
CC(=O)OCCc1ccccc1 | inactive
C=CCCCCCCCCC=O | inactive
CC(C)(C)N | inactive
CCN1CN(CC)CN(CC)C1 | inactive
